Laboratory results taken from article PMC9911399, “Two distinct binding modes provide the RNA-binding protein RbFox with extraordinary sequence specificity”.
Changes are numbered by the printed parent chain; changes in the protein carry UniProt numbers. Whole data set: some 16,000 sequences, median “ka relative to ugcaugu” near 0.0091, cut for the highest 2% near 0.032. The full list was thinned out, with the highest values kept by preference.

T1: RBFOX1 RRM (Homo sapiens, UniProt Q9NWB1 109-208)
T1 sequence: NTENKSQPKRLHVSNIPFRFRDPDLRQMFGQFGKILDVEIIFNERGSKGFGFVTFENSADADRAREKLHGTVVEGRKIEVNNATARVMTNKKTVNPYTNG

B1: CACCUAU (DNA:RNA)
RNA: GGGAGACCGGAAUUCAGAUUGUCCCACCUAUUUAAAUCCCGUCGUAGCCACCA
DNA 1: CAATCTGAATTCCGGTCTCCC
DNA 2: TGGTGGCTACGACGGGATT
B2: AAGUACA (DNA:RNA)
RNA: B1 RNA with C25A, C27G, C28U, U29A, A30C, U31A
DNA 1: CAATCTGAATTCCGGTCTCCC
DNA 2: TGGTGGCTACGACGGGATT
B3: UGCGGAA (DNA:RNA)
RNA: B1 RNA with C25U, A26G, C28G, U29G, U31A
DNA 1: CAATCTGAATTCCGGTCTCCC
DNA 2: TGGTGGCTACGACGGGATT
B4: UCAUCGU (DNA:RNA)
RNA: B1 RNA with C25U, A26C, C27A, C28U, U29C, A30G
DNA 1: CAATCTGAATTCCGGTCTCCC
DNA 2: TGGTGGCTACGACGGGATT
B5: AUAAGUU (DNA:RNA)
RNA: B1 RNA with C25A, A26U, C27A, C28A, U29G, A30U
DNA 1: CAATCTGAATTCCGGTCTCCC
DNA 2: TGGTGGCTACGACGGGATT
B6: UGAGCCA (DNA:RNA)
RNA: GGGAGACCGGAAUUCAGAUUGUCCUGAGCCAUUAAAUCCCGUCGUAGCCACCA
DNA 1: CAATCTGAATTCCGGTCTCCC
DNA 2: TGGTGGCTACGACGGGATT
B7: ACAUCCA (DNA:RNA)
RNA: B6 RNA with U25A, G26C, G28U
DNA 1: CAATCTGAATTCCGGTCTCCC
DNA 2: TGGTGGCTACGACGGGATT
B8: UUUGAUA (DNA:RNA)
RNA: B6 RNA with G26U, A27U, C29A, C30U
DNA 1: CAATCTGAATTCCGGTCTCCC
DNA 2: TGGTGGCTACGACGGGATT
B9: CGGACUG (DNA:RNA)
RNA: B6 RNA with U25C, A27G, G28A, C30U, A31G
DNA 1: CAATCTGAATTCCGGTCTCCC
DNA 2: TGGTGGCTACGACGGGATT
B10: CAGACUG (DNA:RNA)
RNA: B1 RNA with C27G, C28A, U29C, A30U, U31G
DNA 1: CAATCTGAATTCCGGTCTCCC
DNA 2: TGGTGGCTACGACGGGATT
B11: UGUGGAC (DNA:RNA)
RNA: B6 RNA with A27U, C29G, C30A, A31C
DNA 1: CAATCTGAATTCCGGTCTCCC
DNA 2: TGGTGGCTACGACGGGATT
B12: UGGACUG (DNA:RNA)
RNA: B6 RNA with A27G, G28A, C30U, A31G
DNA 1: CAATCTGAATTCCGGTCTCCC
DNA 2: TGGTGGCTACGACGGGATT
B13: GGGACUG (DNA:RNA)
RNA: B6 RNA with U25G, A27G, G28A, C30U, A31G
DNA 1: CAATCTGAATTCCGGTCTCCC
DNA 2: TGGTGGCTACGACGGGATT
B14: UGGAGAC (DNA:RNA)
RNA: B6 RNA with A27G, G28A, C29G, C30A, A31C
DNA 1: CAATCTGAATTCCGGTCTCCC
DNA 2: TGGTGGCTACGACGGGATT
B15: AGGACUG (DNA:RNA)
RNA: B6 RNA with U25A, A27G, G28A, C30U, A31G
DNA 1: CAATCTGAATTCCGGTCTCCC
DNA 2: TGGTGGCTACGACGGGATT
B16: GGGACCG (DNA:RNA)
RNA: B6 RNA with U25G, A27G, G28A, A31G
DNA 1: CAATCTGAATTCCGGTCTCCC
DNA 2: TGGTGGCTACGACGGGATT
B17: GGACUGU (DNA:RNA)
RNA: B1 RNA with C25G, A26G, C27A, A30G
DNA 1: CAATCTGAATTCCGGTCTCCC
DNA 2: TGGTGGCTACGACGGGATT
B18: CCUGGCU (DNA:RNA)
RNA: B1 RNA with A26C, C27U, C28G, U29G, A30C
DNA 1: CAATCTGAATTCCGGTCTCCC
DNA 2: TGGTGGCTACGACGGGATT
B19: AGGUGAU (DNA:RNA)
RNA: B1 RNA with C25A, A26G, C27G, C28U, U29G
DNA 1: CAATCTGAATTCCGGTCTCCC
DNA 2: TGGTGGCTACGACGGGATT
B20: UUCGAUU (DNA:RNA)
RNA: B1 RNA with C25U, A26U, C28G, U29A, A30U
DNA 1: CAATCTGAATTCCGGTCTCCC
DNA 2: TGGTGGCTACGACGGGATT

Target: T1, RBFOX1 RRM
Test: EMSA; HiTS-Eq, 1 nM pool, 10 min; buffer printed only for the single-RNA assays: 10 mM Tris pH 7.5, 150 mM NaCl, 3.4 mM EDTA, 0.001% NP-40, 30 C
Settings: tags: His6 N-terminal (pET28a); label: 5' 32P
Summary of the method: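 Purified RbFox RRM, wild type or mutant, was incubated for 10 min in 50 µL with 1 nM of a 5′-radiolabelled RNA pool carrying 7 randomized nucleotides, whose flanks were annealed to DNA oligonucleotides, over a series of increasing protein concentrations. Unbound RNA was resolved on 8% native PAGE, cut out, reverse-transcribed, barcoded by PCR and sequenced on an Illumina HiSeq 2500. Relative association constants were derived from changes in read counts for each RNA species versus the control reaction and normalised to the cognate motif.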

**Q.** How did the binding signal turn out when B1 was run?
**A.** The binding signal was 0.000316 KA relative to UGCAUGU.

**Q.** For B2, which binding signal is on record?
**A.** Its binding signal is 0.00261 KA relative to UGCAUGU.

**Q.** B3 was tested. Which binding signal did it give?
**A.** Its binding signal is 0.0165 KA relative to UGCAUGU.

**Q.** Which binding signal does the source give for B4 here?
**A.** Its binding signal is 0.0124 KA relative to UGCAUGU.

**Q.** Which binding signal does the source give for B5 here?
**A.** The binding signal was 0.00282 KA relative to UGCAUGU.

**Q.** With B6 as the binder, how does the binding signal read?
**A.** The binding signal was 0.00784 KA relative to UGCAUGU.

**Q.** B7 was tested. Which binding signal did it give?
**A.** Its binding signal is 0.000399 KA relative to UGCAUGU.

**Q.** B8 was tested. Which binding signal did it give?
**A.** Its binding signal is 0.0145 KA relative to UGCAUGU.

**Q.** With B9 as the binder, how does the binding signal read?
**A.** Its binding signal is 0.0352 KA relative to UGCAUGU.

**Q.** Which binding signal does the source give for B10 here?
**A.** The binding signal was 0.0132 KA relative to UGCAUGU.

**Q.** With B11 as the binder, how does the binding signal read?
**A.** Its binding signal is 0.00524 KA relative to UGCAUGU.

**Q.** How did the binding signal turn out when B12 was run?
**A.** Its binding signal is 0.0448 KA relative to UGCAUGU.

**Q.** For B13, which binding signal is on record?
**A.** Its binding signal is 0.0322 KA relative to UGCAUGU.

**Q.** For B14, which binding signal is on record?
**A.** Its binding signal is 0.007 KA relative to UGCAUGU.

**Q.** For B15, which binding signal is on record?
**A.** The binding signal was 0.0275 KA relative to UGCAUGU.

**Q.** B16 was tested. Which binding signal did it give?
**A.** The binding signal was 0.0273 KA relative to UGCAUGU.

**Q.** How did the binding signal turn out when B17 was run?
**A.** Its binding signal is 0.0223 KA relative to UGCAUGU.

**Q.** How did the binding signal turn out when B18 was run?
**A.** The binding signal was 0.0127 KA relative to UGCAUGU.

**Q.** Which binding signal does the source give for B19 here?
**A.** Its binding signal is 0.0113 KA relative to UGCAUGU.

**Q.** For B20, which binding signal is on record?
**A.** Its binding signal is 0.00889 KA relative to UGCAUGU.
